Read-outs that look alike come from different tables or passages of the source.

What all share (set-up): species or system human, MV4-11 + K-562 + COLO205 + SK-N-BE2 + OVCAR-8
The subject of one experiment is ACVR2B. As to conditions: read-out: apparent Kd, compound concentrations: 100 nM and 1000 nM (sheet 'Samples'), n = 1.
The test system of a further experiment is AURKA. To be noted: read-out: apparent Kd; compound concentrations: 100 nM and 1000 nM (sheet 'Samples'), CATDS: 0.17816442953383199; n = 1.
The subject of the next experiment is AURKB. As to conditions: read-out: apparent Kd; compound concentrations: 100 nM and 1000 nM (sheet 'Samples'), CATDS: 0.16275021162643; n = 1.
Another experiment deals with CDKL5. As to conditions: read-out: apparent Kd, compound concentrations: 100 nM and 1000 nM (sheet 'Samples'), n = 1.
The next experiment deals with FGFR1. As to conditions: read-out: apparent Kd; compound concentrations: 100 nM and 1000 nM (sheet 'Samples'), CATDS: 3.3147223570266997E-2; n = 1.
A further experiment has as its system FLT3. To be noted: read-out: apparent Kd; compound concentrations: 100 nM and 1000 nM (sheet 'Samples'), CATDS: 3.2008123306219403E-2; n = 1.
The subject of the next experiment is FLT4. As to conditions: read-out: apparent Kd; compound concentrations: 100 nM and 1000 nM (sheet 'Samples'), CATDS: 9.9526112559891702E-2; n = 1.
A further experiment deals with GSK3A. To be noted: read-out: apparent Kd; compound concentrations: 100 nM and 1000 nM (sheet 'Samples'), CATDS: 0.17602991696345399; n = 1.
The test system of another experiment is GSK3B. To be noted: read-out: apparent Kd; compound concentrations: 100 nM and 1000 nM (sheet 'Samples'), CATDS: 0.14122707507865501; n = 1.
The next experiment concerns MAP3K1. As to conditions: read-out: apparent Kd; compound concentrations: 100 nM and 1000 nM (sheet 'Samples'), CATDS: 3.7364470577418298E-2; n = 1.
Another experiment deals with MAP3K5. As to conditions: read-out: apparent Kd; compound concentrations: 100 nM and 1000 nM (sheet 'Samples'), CATDS: 2.9017198987143701E-2; n = 1.
A further experiment deals with MAPK10. To be noted: read-out: apparent Kd; compound concentrations: 100 nM and 1000 nM (sheet 'Samples'), CATDS: 3.1635267678624499E-2; n = 1.
The test system of the next experiment is MAPK9. As to conditions: read-out: apparent Kd; compound concentrations: 100 nM and 1000 nM (sheet 'Samples'), CATDS: 4.3387929743655899E-2; n = 1.
In a further experiment the test system is NQO2. As to conditions: read-out: apparent Kd; compound concentrations: 100 nM and 1000 nM (sheet 'Samples'), CATDS: 5.8964681911963503E-2; n = 1.
For a further experiment, the system named is NUAK1. As to conditions: read-out: apparent Kd; compound concentrations: 100 nM and 1000 nM (sheet 'Samples'), CATDS: 3.13847647871121E-2; n = 1.
For the next experiment, the system named is PLK4. To be noted: read-out: apparent Kd; compound concentrations: 100 nM and 1000 nM (sheet 'Samples'), CATDS: 5.2678675037883101E-2; n = 1.
A further experiment concerns PRKAA2. To be noted: read-out: apparent Kd; compound concentrations: 100 nM and 1000 nM (sheet 'Samples'), CATDS: 3.01302788001056E-2; n = 1.
A further experiment has as its system RET. As to conditions: read-out: apparent Kd; compound concentrations: 100 nM and 1000 nM (sheet 'Samples'), CATDS: 5.3147422630729399E-2; n = 1.
Another experiment concerns SLK. To be noted: read-out: apparent Kd; compound concentrations: 100 nM and 1000 nM (sheet 'Samples'), CATDS: 2.96585498316322E-2; n = 1.
For the next experiment, the system named is STK10. As to conditions: read-out: apparent Kd; compound concentrations: 100 nM and 1000 nM (sheet 'Samples'), CATDS: 4.4384834768784902E-2; n = 1.
The test system of a further experiment is STK16. As to conditions: read-out: apparent Kd; compound concentrations: 100 nM and 1000 nM (sheet 'Samples'), CATDS: 3.04344636095151E-2; n = 1.
For a further experiment, the system named is TEC. To be noted: read-out: apparent Kd; compound concentrations: 100 nM and 1000 nM (sheet 'Samples'), CATDS: 3.6245892865131898E-2; n = 1.
The next experiment relates to TTN. As to conditions: read-out: apparent Kd; compound concentrations: 100 nM and 1000 nM (sheet 'Samples'), CATDS: 3.6738161320686101E-2; n = 1.
In another experiment the test system is ADCK3. To be noted: read-out: apparent Kd; compound concentrations: 100 nM and 1000 nM (sheet 'Samples'), CATDS: 4.2636301284937402E-2; n = 1.
For another experiment, the system named is AKT2. To be noted: read-out: apparent Kd; compound concentrations: 100 nM and 1000 nM (sheet 'Samples'), CATDS: 3.8315298656597697E-2; n = 1.
Another experiment relates to CDC42BPB. As to conditions: read-out: apparent Kd; compound concentrations: 100 nM and 1000 nM (sheet 'Samples'), CATDS: 4.17361912468606E-2; n = 1.
Another experiment has as its system CDC42BPG. To be noted: read-out: apparent Kd; compound concentrations: 100 nM and 1000 nM (sheet 'Samples'), CATDS: 4.6703461081502903E-2; n = 1.
Another experiment has as its system CDK13. To be noted: read-out: apparent Kd; compound concentrations: 100 nM and 1000 nM (sheet 'Samples'), CATDS: 3.8824736575062302E-2; n = 1.
The next experiment concerns CIT. As to conditions: read-out: apparent Kd; compound concentrations: 100 nM and 1000 nM (sheet 'Samples'), CATDS: 9.7052908053400402E-2; n = 1.
The test system of another experiment is CSNK1A1. To be noted: read-out: apparent Kd; compound concentrations: 100 nM and 1000 nM (sheet 'Samples'), CATDS: 4.3314802328408702E-2; n = 1.
The subject of another experiment is CSNK1D. As to conditions: read-out: apparent Kd; compound concentrations: 100 nM and 1000 nM (sheet 'Samples'), CATDS: 5.2512295854069302E-2; n = 1.
The next experiment relates to CSNK1E. To be noted: read-out: apparent Kd; compound concentrations: 100 nM and 1000 nM (sheet 'Samples'), CATDS: 4.5718432207302401E-2; n = 1.
The subject of the next experiment is GAK. As to conditions: read-out: apparent Kd; compound concentrations: 100 nM and 1000 nM (sheet 'Samples'), CATDS: 5.0119839441511702E-2; n = 1.
The next experiment deals with MAP3K12. As to conditions: read-out: apparent Kd; compound concentrations: 100 nM and 1000 nM (sheet 'Samples'), CATDS: 4.3727049359112501E-2; n = 1.
In the next experiment the test system is MAP3K4. As to conditions: read-out: apparent Kd; compound concentrations: 100 nM and 1000 nM (sheet 'Samples'), CATDS: 4.0498159279946502E-2; n = 1.
Another experiment deals with MTOR. As to conditions: read-out: apparent Kd; compound concentrations: 100 nM and 1000 nM (sheet 'Samples'), CATDS: 6.6094429766625107E-2; n = 1.
The subject of a further experiment is PIK3CA. To be noted: read-out: apparent Kd; compound concentrations: 100 nM and 1000 nM (sheet 'Samples'), CATDS: 0.16597567422928799; n = 1.
Another experiment deals with PRKCD. To be noted: read-out: apparent Kd; compound concentrations: 100 nM and 1000 nM (sheet 'Samples'), CATDS: 3.8004287822733102E-2; n = 1.
The subject of the next experiment is ROCK1. As to conditions: read-out: apparent Kd; compound concentrations: 100 nM and 1000 nM (sheet 'Samples'), CATDS: 9.5371648246972293E-2; n = 1.
Another experiment deals with ROCK2. To be noted: read-out: apparent Kd; compound concentrations: 100 nM and 1000 nM (sheet 'Samples'), CATDS: 9.3527332019104195E-2; n = 1.
The test system of the next experiment is TESK1. As to conditions: read-out: apparent Kd; compound concentrations: 100 nM and 1000 nM (sheet 'Samples'), CATDS: 4.6585684962704203E-2; n = 1.

Turning to `Cc1[nH]nc2c1N=C(c1ccccc1F)c1cc(C(N)=O)ccc1N2` [RO0282586-000], the potency estimated from few doses in the experiment with ACVR2B (CATDS: 3.5760557024692601E-2) is 1000 nM; with AURKA it was 30 nM; in the experiment on AURKB, 34.5 nM; in the experiment on CDKL5 (CATDS: 3.9289785265400001E-2), 749 nM; with FGFR1, 1300 nM; in the experiment with FLT3, 1480 nM. Further, the potency estimated from few doses with FLT4 is 82.8 nM; with GSK3A, 30.5 nM; in the experiment with GSK3B it was 43.6 nM; in the experiment with MAP3K1, 873 nM; with MAP3K5 it was 2230 nM; with MAPK10 it was 1550 nM. The potency estimated from few doses is 564 nM with MAPK9; 259 nM with NQO2; 1600 nM in the experiment on NUAK1; 340 nM in the experiment with PLK4; 1890 nM with PRKAA2; 333 nM in the experiment on RET. The potency estimated from few doses in the experiment with SLK was 2020 nM; with STK10 it was 530 nM; in the experiment on STK16, 1810 nM; with TEC it was 960 nM; with TTN, 920 nM.
Take `Cl.Cl.NCC(NC(=O)c1cc(-c2cccnc2)c(-c2ccnc3[nH]ccc23)s1)c1ccccc1.NCC(NC(=O)c1cc(-c2cccnc2)c(-c2ccnc3[nH]ccc23)s1)c1ccccc1` (stereo not shown) [GSK1323434A]: the potency estimated from few doses in the experiment with ACVR2B (CATDS: 4.2186627256430298E-2) was 1740 nM; in the experiment with ADCK3, 1690 nM; in the experiment on AKT2 it was 2290 nM; in the experiment with CDC42BPB, 1790 nM; with CDC42BPG, 1340 nM; in the experiment with CDK13 it was 2200 nM. Also, the potency estimated from few doses in the experiment with CDKL5 (CATDS: 4.2225060915193902E-2) was 1730 nM; in the experiment with CIT, 344 nM; in the experiment on CSNK1A1 it was 1620 nM; with CSNK1D it was 1030 nM; in the experiment with CSNK1E, 1410 nM; in the experiment with GAK, 1140 nM. Further, the potency estimated from few doses in the experiment with MAP3K12 was 1580 nM; in the experiment on MAP3K4, 1940 nM; in the experiment with MTOR, 653 nM; with PIK3CA, 161 nM; in the experiment on PRKCD it was 2350 nM; in the experiment on ROCK1, 354 nM. Moreover, the potency estimated from few doses in the experiment with ROCK2 is 364 nM; in the experiment on TESK1 it was 1350 nM.

These data come from publication PMC11062922 (Nature Chemical Biology, 2023).
